Data as given in PubChem BioAssay AID1851 (National Center for Advancing Translational Sciences (NCATS), 2009).
Screen size: about 16,000 compounds; about 5,100 (32%) were called active. Not shown: some 25% with an inconclusive outcome. This is one part of the list. Values without a mark were called inactive. Calls come from the whole dose curve; as a rule, active = well fitted curve in the direction sought with a large enough effect; inconclusive = small, poorly fitted or top-dose-only effect, or effect the other way; inactive = no such curve, though single readings can be large or run the other way.

The compounds below were run against Cytochrome P450 3A4 (Homo sapiens) (UniProt P08684) (assay: Cytochrome panel assay with activity outcomes). Conditions: recombinant CYP, pro-luciferin dealkylation, luminescence, p450-cyp3a4; series mostly up to 57.1 µM.
% is set by controls: 0 for no effect and ±100 for the full control effect.

Sequence of Cytochrome P450 3A4 (Homo sapiens) (P08684 whole entry, looked up): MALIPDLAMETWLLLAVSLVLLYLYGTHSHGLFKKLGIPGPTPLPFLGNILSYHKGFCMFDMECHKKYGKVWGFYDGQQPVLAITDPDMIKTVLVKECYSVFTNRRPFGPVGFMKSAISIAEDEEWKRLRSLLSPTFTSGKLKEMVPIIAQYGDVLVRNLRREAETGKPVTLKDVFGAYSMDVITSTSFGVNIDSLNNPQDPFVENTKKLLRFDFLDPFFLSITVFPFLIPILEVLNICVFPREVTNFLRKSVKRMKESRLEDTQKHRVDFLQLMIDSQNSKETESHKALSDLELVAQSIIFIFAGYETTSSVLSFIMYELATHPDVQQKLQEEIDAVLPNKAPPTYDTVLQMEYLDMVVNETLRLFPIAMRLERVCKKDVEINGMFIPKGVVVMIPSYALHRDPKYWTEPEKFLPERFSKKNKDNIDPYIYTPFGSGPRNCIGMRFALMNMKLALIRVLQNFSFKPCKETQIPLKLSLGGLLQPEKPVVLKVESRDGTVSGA

Compound | activity, negative = inhibition | AC50
CC1=NCCc2c1[nH]c1cc(O)ccc21 | inactive | 
NC[C@H](O)c1ccc(O)cc1 | inactive | 
N[C@@]1(C(=O)O)CC[C@H](C(=O)O)C1 | inactive | 
O=C(O)CC[N+](=O)[O-] | inactive | 
CCCN1CC[C@@H]2c3cc(O)ccc3CC[C@H]21 | inactive | 
c1ccc(CCN2CCCCCC2)nc1 | -14.2% [at 11.4 µM] | 
CC(C)CNC(=S)NC1CC2CCCC(C1)N2Cc1ccco1 (stereo unspecified) | 2.91% [at 2.29 µM] | 
COc1ccc(C(=O)OC2C[C@H]3CC[C@@H](C2)N3C)cc1OC (stereo partly specified) | -8.39% [at 25.6 µM] | 
CC(=O)O/C(=C1/C[C@H]2[C@@H]3CC=C4C[C@@H](OC(C)=O)CC[C@]4(C)[C@@H]3CC[C@]2(C)C1=O)C(F)(F)F | 4.88% [at 11.4 µM] | 
NCC[C@H](O)C(=O)N[C@H]1C[C@@H](N)[C@@H](O[C@H]2O[C@@H](CN)[C@@H](O)[C@@H](O)[C@@H]2N)[C@@H](O[C@H]2O[C@@H](CO)[C@@H](O)[C@@H]2O)[C@@H]1O | inactive | 
C[N+]1(C)[C@@H]2CC[C@H]1CC(OC(=O)c1c[nH]c3ccccc13)C2 (stereo partly specified) |  | 7.94 µM (active)
COc1ccc(NC(=O)N2CCCC3(CCN(C(=O)Oc4ccccc4)CC3)C2)cc1 |  | 12.6 µM (active)
COc1ccccc1CC1C(=O)C2CCN1CC2 (stereo unspecified) | inactive | 
C[C@H]1C(=O)O[C@@H]2CCN3CC=C(COC(=O)[C@@](C)(O)[C@@]1(C)O)[C@H]23 | inactive | 
CCN1C[C@]2(COC)CC[C@H](O)[C@@]34[C@@H]5C[C@H]6[C@@H](OC)[C@H]5[C@](O)(C[C@@H]6OC)[C@@](O)([C@@H](OC)[C@H]23)[C@@H]14 | inactive | 
N#CCCN | inactive | 
COc1ccc(OC)c([C@H](O)[C@H](C)N)c1 | inactive | 
N[C@H](Cc1o[nH]c(=O)c1Cl)C(=O)O | inactive | 
CCNC(=O)O/N=C(\C)c1sc(-c2ccccc2)nc1C | inactive | 
CN1CC[C@]2(C)c3cc(O)ccc3N(C)[C@@H]12 | -26.7% [at 25.6 µM] | 
C[C@]12CC[C@H](O)C[C@@H]1CC[C@H]1[C@H]2CC[C@]2(C)C(=O)CC[C@@H]12 | inactive | 
